Measured values: PubChem BioAssay (NCATS)
Records with an inconclusive call do not appear. Calls of active or inactive are those of the source. The call rests on the fitted dose curve; in most records, active means well fitted cell-killing curve with a large enough effect; inconclusive means small, poorly fitted or top-dose-only effect; inactive means flat fitted curve, though single readings scatter.

Assays:
[1] = Cell Viability - LYMP2-011 (AID 969); further: nearly all actives have a fitted effect of over 60% in size
How it was run: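 Human lymphoblastoid cells (2500/well) were plated in complete medium, preincubated 5 hr at 37 C, then exposed to compounds for 24 hr at 37 C. Intracellular ATP was read by CellTiter-Glo luminescence, and AC50 came from Hill-equation concentration-response fits.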

[2] = Cell Viability - LYMP2-013 (AID 970); further: nearly all actives have a fitted effect of over 55% in size
How it was run: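 Human lymphoblastoid cells, 2500/well, were preincubated 5 hr at 37 C, then treated with compounds for 24 hr at 37 C in complete medium. Intracellular ATP was read by CellTiter-Glo luminescence; AC50 from Hill-equation fits of concentration-response data.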

[3] = Cell Viability - LYMP2-017 (AID 972); further: nearly all actives have a fitted effect of over 55% in size
How it was run: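 Human lymphoblastoid cells (2500/well) were seeded in complete medium, held 5 hr at 37 C, then exposed to compounds for 24 hr at 37 C. Intracellular ATP was read by CellTiter-Glo luminescence after 30 min at room temperature, with AC50 values from Hill-equation fits.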

[4] = Cell Viability - LYMP2-019 (AID 973); further: nearly all actives have a fitted effect of over 55% in size
How it was run: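 Human lymphoblastoid cells were seeded at 2500 cells/well, preincubated 5 hr at 37 C, then exposed to compounds for 24 hr at 37 C in complete medium. Intracellular ATP was measured by CellTiter-Glo luminescence; AC50 from Hill fits.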

[5] = Cell Viability - LYMP2-021 (AID 974);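 further: compound exposure lasts 24 hours at 37 °C; nearly all actives have a fitted effect of over 55% in size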
How it was run: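 Human lymphoblastoid cells (2500/well) were preincubated 5 hr at 37 C, then exposed to compounds for 24 hr at 37 C in complete medium. Intracellular ATP was read by CellTiter-Glo luminescence; AC50 came from Hill-equation fits of concentration-response data.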

[6] = Cell Viability - LYMP2-023 (AID 975); further: nearly all actives have a fitted effect of over 55% in size
How it was run: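 Human lymphoblastoid cells (2500/well) were preincubated 5 hr at 37 C, then exposed to compounds for 24 hr at 37 C in complete medium. Cellular ATP was read by CellTiter-Glo luminescence, and AC50 came from Hill-equation fits.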

[7] = Cell Viability - LYMP2-025 (AID 976)
How it was run: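 Human lymphoblastoid LYMP2-025 cells (2500/well) were pre-incubated 5 hr at 37 C, then treated with compounds for 24 hr at 37 C in complete medium. Viability was read as intracellular ATP by CellTiter-Glo luminescence; AC50 from Hill fits.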

[8] = Cell Viability - LYMP2-002 (AID 977);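 further: compound exposure lasted 24 h at 37 °C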
How it was run: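 Cytotoxicity is scored as concentration-dependent loss of cellular ATP in a human lymphoblastoid line after 24 hr compound treatment at 37 C. AC50 is obtained by modelling concentration-response data with the Hill equation.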

[9] = Cell Viability - LYMP2-006 (AID 978); further: nearly all actives have a fitted effect of over 60% in size
How it was run: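 Cells are seeded at 2500 per well and rested 5 hr at 37 C. Compounds are added across a concentration series for 24 hr at 37 C, after which ATP is quantified by luciferase luminescence.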

[10] = Cell Viability - LYMP2-007 (AID 979);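 further: cells exposed to compound for 24 h before reading; nearly all actives have a fitted effect of over 60% in size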
How it was run: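 Human lymphoblastoid cells (2500/well) were plated in complete medium, incubated 5 hr at 37 C, then exposed to compounds for 24 hr at 37 C. Intracellular ATP was read by CellTiter-Glo luminescence after 30 min at room temperature; AC50 from Hill fits.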

[11] = Cell Viability - LYMP2-008 (AID 980); further: nearly all actives have a fitted effect of over 60% in size
How it was run: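 Human lymphoblastoid cells (2500/well) were plated, held 5 hr at 37 C, then exposed to compounds for 24 hr at 37 C in complete medium. Intracellular ATP was read by CellTiter-Glo luminescence; AC50 from Hill-fitted concentration-response.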

[12] = Cell Viability - LYMP2-010 (AID 981); further: nearly all actives have a fitted effect of over 55% in size
How it was run: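 Human lymphoblastoid LYMP2-010 cells (2500/well) were preincubated 5 hr at 37 C, then exposed to compounds for 24 hr at 37 C in complete medium. Intracellular ATP was measured by CellTiter-Glo luminescence after 30 min at room temperature; AC50 from Hill-fitted concentration-response.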

[13] = Cell Viability - LYMP2-012 (AID 982)
[14] = Cell Viability - LYMP2-014 (AID 983); further: nearly all actives have a fitted effect of over 50% in size
How it was run: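 Human lymphoblastoid cells (2500/well) were pre-incubated 5 hr at 37 C, then exposed to compounds in complete medium for 24 hr at 37 C. Intracellular ATP was read by CellTiter-Glo luminescence after 30 min at room temperature; AC50 from Hill fits.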

[15] = Cell Viability - LYMP2-016 (AID 984); further: nearly all actives have a fitted effect of over 55% in size
How it was run: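 Cells were seeded at 2500 per well and rested 5 hr before a 24 hr compound exposure at 37 C. Viability was then gauged as cellular ATP by luciferase luminescence, with AC50 values fitted to the Hill equation.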

[16] = Cell Viability - LYMP2-018 (AID 985); further: nearly all actives have a fitted effect of over 50% in size
How it was run: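 Human lymphoblastoid cells (2500/well) were pre-incubated 5 hr at 37 C, then exposed to compounds for 24 hr at 37 C in complete medium. Viability was read as intracellular ATP by CellTiter-Glo luminescence; AC50 values came from Hill-equation fits.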

[17] = Cell Viability - LYMP2-020 (AID 986); further: nearly all actives have a fitted effect of over 55% in size
How it was run: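 Human lymphoblastoid cells, 2500/well, were pre-incubated 5 hr at 37 C, then exposed to compounds for 24 hr at 37 C in complete medium. Intracellular ATP was read by CellTiter-Glo luminescence, and AC50 was derived by Hill fitting of concentration-response data.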

[18] = Cell Viability - LYMP2-024 (AID 988); further: nearly all actives have a fitted effect of over 60% in size
How it was run: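 Human lymphoblastoid cells (2500/well) in complete medium were preincubated 5 hr at 37 C, then exposed to compounds for 24 hr at 37 C. Intracellular ATP was read by CellTiter-Glo luminescence; AC50 from Hill-equation fits of concentration-response data.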

[19] = Cell Viability - LYMP2-015 (AID 971); further: nearly all actives have a fitted effect of over 55% in size
How it was run: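 Human lymphoblastoid cells (2500/well) in complete medium were preincubated 5 hr at 37 C, then compound-treated 24 hr at 37 C. Intracellular ATP was read by CellTiter-Glo luminescence after 30 min at room temperature; AC50 came from Hill-equation concentration-response fits.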

[20] = Cell Viability - LYMP2-022 (AID 987); further: nearly all actives have a fitted effect of over 55% in size
How it was run: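 Human lymphoblastoid cells, 2500/well, preincubated 5 hr at 37 C, then exposed to compounds over a concentration range for 24 hr at 37 C in complete medium. Viability read as intracellular ATP by CellTiter-Glo luminescence after 30 min at room temperature; AC50 from Hill fits.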

Measured: Potency
Potency means the concentration at half of the fitted maximal effect.

Nc1ccc(Cl)cc1N
not listed: [19] | [20]
inactive: all other assays above

Cc1cc(O)ccc1Cl
inactive: all assays above

O=C(O)C(Cl)Cl
inactive: all assays above

c1cc2ccc3cccc4ccc(c1)c2c34
inactive: all assays above

O=C(O)COc1ccccc1
inactive: all assays above

OCCCBr
inactive: all assays above

O=[N+]([O-])c1c2ccccc2cc2ccccc12
inactive: all assays above

CCCCC(CC)COC(=O)c1ccccc1C(=O)OCC(CC)CCCC (configuration not stated)
inactive: all assays above

CCOP(=O)(NC(C)C)Oc1ccc(SC)c(C)c1 (configuration not stated)
inactive: all assays above

O=[N+]([O-])c1c(Cl)c(Cl)cc(Cl)c1Cl
inactive: all assays above

CN(C)[C@@H]1C(=O)C(C(N)=O)=C(O)[C@@]2(O)C(=O)C3=C(O)c4c(O)cccc4[C@@](C)(O)[C@H]3[C@H](O)[C@@H]12
inactive: all assays above

CC(=O)[O][Hg][c]1ccccc1
active: [1] 1000 nM | [2] 631 nM | [19] 631 nM | [3] 631 nM | [4] 794 nM | [5] 794 nM | [6] 1260 nM | [7] 1260 nM | [8] 1580 nM | [9] 1580 nM | [10] 1000 nM | [11] 1260 nM | [12] 398 nM | [13] 501 nM | [14] 1580 nM | [15] 1000 nM | [16] 631 nM | [17] 794 nM | [20] 501 nM | [18] 501 nM

CC(C)(O)C(=O)Nc1ccc([N+](=O)[O-])c(C(F)(F)F)c1
not listed: [20]
inactive: all other assays above

Nc1ccc(Sc2ccc(N)cc2)cc1
inactive: all assays above

C1CCC(NC2CCCCC2)CC1
inactive: all assays above

O=S(=O)(c1ccc(Cl)cc1)c1ccc(Cl)cc1
inactive: all assays above

CN(C)NC(=O)CCC(=O)O
inactive: all assays above

O=[N+]([O-])c1cc([N+](=O)[O-])c2ccccc2c1
inactive: all assays above

CCOCCOC(C)=O
inactive: all assays above

C=CC(=O)NCNC(=O)C=C
inactive: all assays above

COc1ccc(C(c2ccc(OC)cc2)C(Cl)(Cl)Cl)cc1
inactive: all assays above

Nc1ccc(Cl)cc1
inactive: all assays above

CCCCCCCCc1ccc(O)cc1
inactive: all assays above

COC(C)(C)CCCC(C)C/C=C/C(C)=C/C(=O)OC(C)C (configuration not stated)
inactive: all assays above

CCCCOC(=O)c1ccccc1C(=O)OCc1ccccc1
inactive: all assays above

Nc1ccc([N+](=O)[O-])cc1
inactive: all assays above
